Hit rate of the full screen: of about 5,600 compounds, about 390 (7%) showed an effect of 50% or more. The full list was thinned out, with strong results kept by preference.

The assay addresses T1, Protein deacetylase HDAC6 (Homo sapiens) (UniProt Q9UBN7).
T1 sequence (whole entry): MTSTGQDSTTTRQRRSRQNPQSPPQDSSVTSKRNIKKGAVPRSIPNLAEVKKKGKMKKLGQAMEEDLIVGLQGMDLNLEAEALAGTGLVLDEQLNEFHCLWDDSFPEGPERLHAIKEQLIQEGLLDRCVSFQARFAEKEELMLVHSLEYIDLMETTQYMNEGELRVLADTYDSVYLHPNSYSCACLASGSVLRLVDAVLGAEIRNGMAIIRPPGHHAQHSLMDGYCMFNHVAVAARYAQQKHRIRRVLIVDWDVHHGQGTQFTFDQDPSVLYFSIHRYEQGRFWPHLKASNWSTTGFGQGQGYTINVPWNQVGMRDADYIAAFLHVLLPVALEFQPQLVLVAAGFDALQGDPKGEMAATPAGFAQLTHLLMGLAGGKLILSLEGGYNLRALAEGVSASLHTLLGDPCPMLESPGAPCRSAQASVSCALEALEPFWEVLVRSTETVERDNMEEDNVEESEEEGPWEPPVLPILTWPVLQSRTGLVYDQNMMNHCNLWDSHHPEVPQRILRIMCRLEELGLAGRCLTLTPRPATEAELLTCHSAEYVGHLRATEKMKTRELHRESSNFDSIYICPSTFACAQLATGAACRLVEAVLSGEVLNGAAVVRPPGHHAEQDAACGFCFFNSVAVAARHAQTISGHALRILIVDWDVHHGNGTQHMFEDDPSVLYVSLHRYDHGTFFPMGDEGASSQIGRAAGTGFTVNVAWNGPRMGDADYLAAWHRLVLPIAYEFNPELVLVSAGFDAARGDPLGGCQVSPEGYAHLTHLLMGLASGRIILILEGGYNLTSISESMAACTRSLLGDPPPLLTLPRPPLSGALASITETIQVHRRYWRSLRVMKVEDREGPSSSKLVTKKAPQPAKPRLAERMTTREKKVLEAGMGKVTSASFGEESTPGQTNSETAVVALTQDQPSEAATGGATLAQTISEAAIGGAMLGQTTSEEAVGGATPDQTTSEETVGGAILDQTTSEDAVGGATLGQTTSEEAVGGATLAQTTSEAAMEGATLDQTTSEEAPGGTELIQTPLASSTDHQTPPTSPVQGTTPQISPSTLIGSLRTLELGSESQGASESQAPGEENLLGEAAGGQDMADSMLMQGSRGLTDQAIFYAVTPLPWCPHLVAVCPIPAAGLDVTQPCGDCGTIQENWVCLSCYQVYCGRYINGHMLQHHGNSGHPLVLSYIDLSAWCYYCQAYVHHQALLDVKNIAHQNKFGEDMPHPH
As to conditions: at 10 µM.
For `Cc1c(NC(=O)N2CCOCC2)ccc2c1c1ccccc1n2C(C)C`, the inhibition was determined as 21.6%.

Consider `Cc1ccc2c(c1)C(=O)C1(O)CCN(c3ccccc3)C1=N2` (racemic), for which the inhibition came to 1.13%.

For the compound `Cn1cc(C2=C(c3ccc(Cl)cc3Cl)C(=O)NC2=O)c2ccccc21`, the inhibition worked out at -5.95%.

Regarding `O=C1Nc2ccc(I)cc2C1=Cc1cc(Br)c(O)c(Br)c1`, the inhibition came to 72.9%.

`O=C(NCc1ccc2c(c1)OCO2)c1c(Cl)cccc1Cl`: the inhibition was found to be 76.1%.

As to `CCc1cccc(CC)c1NC(=O)N1Cc2[nH]nc(NC(=O)c3ccc(N4CCN(C)CC4)cc3)c2C1`, the inhibition was determined as 7.27%.

Consider `CC1(C)CNc2cc(NC(=O)c3cccnc3NCc3ccncc3)ccc21`, for which the inhibition was determined as 87.1%.

With `Cc1coc2c1C(=O)C(=O)c1c-2ccc2c1CCCC2(C)C`, the inhibition amounted to 42%.

`CN(C)CCOC1=Cc2ccccc2Sc2ccc(Cl)cc21`: the inhibition worked out at 96.6%.

For the compound `O=C(O)CCCc1ccccc1`, the inhibition is 15.3%.

For `O=C(O)CN(CCN(CC(=O)O)CC(=O)O)CC(=O)O`, the inhibition is -8.06%.

As for `Cc1ccc(C(=O)Nc2ccc(S(=O)(=O)O)c3cc(S(=O)(=O)O)cc(S(=O)(=O)O)c23)cc1NC(=O)c1cccc(NC(=O)Nc2cccc(C(=O)Nc3cc(C(=O)Nc4ccc(S(=O)(=O)O)c5cc(S(=O)(=O)O)cc(S(=O)(=O)O)c45)ccc3C)c2)c1`, the inhibition was found to be 32.3%.

On to `Nc1ccc(O)c(C(=O)O)c1`, for which the inhibition turned out to be 0.62%.

On to `COc1ccc(C2C(=O)c3ccccc3C2=O)cc1`, for which the inhibition is 98.2%.

Consider `c1ccc(NCc2ccc(CNc3ccccn3)cc2)nc1`, for which the inhibition turned out to be -9.35%.

For the compound `CNc1ncc2cc(-c3cc(NC(=O)NCCC(C)(C)C)c(F)cc3C)c(C)nc2n1`, the inhibition is 12.4%.

`O=C1c2ccccc2C(=O)C1c1ccccc1`: the inhibition amounted to 7.2%.

In the case of `O=C(O)c1cc(O)c2c3nc4ccccc4oc-3cc(=O)c2n1`, the inhibition worked out at 5.48%.

Take `CCCCN(CC)c1nc(C)nc2c1c(C)c(C)n2-c1c(C)cc(C)cc1C`: the inhibition is 7.01%.

With `CCCCCCCC(=O)N[C@H](CN1CCCC1)[C@H](O)c1ccc2c(c1)OCCO2`, the inhibition was 6.2%.

As to `C=Cc1cc(O)cc2nc(-c3ccc(O)c(F)c3)oc12`, the inhibition was found to be -4.14%.

`O=C(Nc1cccc2c(=O)cc(-c3nnn[nH]3)oc12)c1ccc(OCCCCc2ccccc2)cc1`: the inhibition amounted to 9.45%.

As to `O=C(c1ccc2c(c1)OCO2)N1CCCCC1`, the inhibition came out at 21.9%.

For the compound `CCOC(=O)C1=C(C)NC(=S)NC1c1cccc(O)c1` (configuration not stated), the inhibition turned out to be 7.87%.

For `COc1ccccc1OCC(O)COC(N)=O` (configuration not stated), the inhibition was 75.6%.

On to `CCOC(=O)c1cc2ccc(O)cc2oc1=O`, for which the inhibition amounted to 55.9%.

As for `CN([C@@H](Cc1ccc(OS(=O)(=O)c2cccc3cnccc23)cc1)C(=O)N1CCN(c2ccccc2)CC1)S(=O)(=O)c1cccc2cnccc12`, the inhibition was -4.11%.

On to `C=CCN1CCN(c2nc3ccccc3nc2C#N)CC1`, for which the inhibition is 32.5%.

Consider `CCn1c(=O)/c(=C2\Sc3ccccc3N2C)s/c1=C\c1cccc[n+]1CC`, for which the inhibition worked out at 3.58%.

As for `C=CCOc1ccc(CC(=O)O)cc1Cl`, the inhibition amounted to 9.47%.

Turning to `CNC(=O)c1ccc(C)c(-n2c(C)cc(OCc3ccc(F)cc3F)c(Br)c2=O)c1`, the inhibition was determined as 72.6%.

As for `Cc1[nH]c(/C=C2\C(=O)Nc3ccc(F)cc32)c(C)c1C(=O)NC[C@H](O)CN1CCOCC1`, the inhibition amounted to 34%.

Consider `CCCCC/C=C\C=C/CCCCCCCCC(=O)O`, for which the inhibition was determined as 13.9%.

Regarding `COc1ccccc1S(=O)(=O)Nc1ccc2c(c1)CN(C)C(=O)N2`, the inhibition is -9.44%.

In the case of `O=C(O)CCc1nc2ccccc2[nH]1`, the inhibition worked out at 10.6%.

For the compound `CC(N)(C(=O)O)c1ccc(-c2nnn[nH]2)cc1` (configuration not stated), the inhibition was -2%.

With `Cc1ccc(F)c(NC(=O)Nc2ccc(-c3cccc4[nH]nc(N)c34)cc2)c1`, the inhibition was 94.5%.

`Oc1cccc(Nc2ncc(F)c(Nc3cccc(O)c3)n2)c1`: the inhibition was determined as -0.51%.

`NC(C(=O)O)c1cc(O)ccc1Cl` (configuration not stated): the inhibition is 15.3%.

As for `O=C(Nc1cccc2cccnc12)c1ccc(N2C(=O)[C@@H]3[C@H](C2=O)[C@H]2C=C[C@@H]3C2)cc1`, the inhibition was -1.4%.

As for `N[C@H](Cc1c[nH]c2ccccc12)C(=O)O`, the inhibition is 12%.

For the compound `Cc1ccc(OCCSc2ncccn2)c(Br)c1`, the inhibition was determined as 99.3%.

Turning to `CN1CCN(CCCN2c3ccccc3Sc3ccc(C(F)(F)F)cc32)CC1`, the inhibition came out at 59.5%.

On to `OCc1cc([C@@H](O)CNCCCCCCOCCOCc2c(Cl)cccc2Cl)ccc1O`, for which the inhibition turned out to be 59.3%.

For the compound `O=C(O)c1cc(=O)c2ccccc2o1`, the inhibition was -1.55%.

For `COc1cc(C2Oc3ccc(C4Oc5cc(O)cc(O)c5C(=O)C4O)cc3OC2CO)ccc1O` (configuration not stated), the inhibition amounted to -5.75%.

As for `Nc1ncnc2c1ncn2[C@H]1CC[C@@H](CO)O1`, the inhibition turned out to be 46%.

Turning to `CCCCCCCCOc1ccccc1C(=O)Nc1ccc(C(=O)OCC[N+](C)(CC)CC)cc1`, the inhibition was -3.51%.

As to `COc1ccc2cc1Oc1cc3c(cc1OC)CC[N+](C)(C)[C@H]3Cc1ccc(cc1)Oc1c(OC)c(OC)cc3c1[C@@H](C2)[N+](C)(C)CC3`, the inhibition is 16.5%.

Take `CCCCC1=NC2(CCCC2)C(=O)N1Cc1ccc(-c2ccccc2-c2nnn[nH]2)cc1`: the inhibition was determined as -8.81%.

Turning to `O=C(O)CNC(=O)c1ccccc1`, the inhibition is 17.6%.

In the case of `O=C(NCC1CCCCN1)c1cc(OCC(F)(F)F)ccc1OCC(F)(F)F` (configuration not stated), the inhibition was -2.24%.

With `Cc1c(OCc2cccc(-c3ccc(C(=O)O)cc3)c2)cc2c(c1C)C(=O)C(C1CCCC1)C2` (configuration not stated), the inhibition is -0.56%.

Regarding `CC(C)C[C@H](NC(=O)[C@H](CCc1ccccc1)NC(=O)CN1CCOCC1)C(=O)N[C@@H](Cc1ccccc1)C(=O)N[C@@H](CC(C)C)C(=O)[C@@]1(C)CO1`, the inhibition turned out to be 0.65%.

Turning to `O=C(NCC(=O)N1CCCC1)Nc1ccc2cnccc2c1`, the inhibition is -7.55%.

Turning to `CC(C)(C)c1ccc(C(=O)CCCN2CCC(OC(c3ccccc3)c3ccccc3)CC2)cc1`, the inhibition was 25.3%.

As for `N/C(=N\C(=O)c1nc(Cl)c(N)nc1N)NCc1ccccc1`, the inhibition is 25.2%.

Take `N#CC1(c2ccc(NC(=O)c3cccnc3NCc3ccncc3)cc2)CCCC1`: the inhibition is 51.4%.

On to `CCN(CC)CCNC(=O)c1c(C)[nH]c(/C=C2\C(=O)Nc3ccc(F)cc32)c1C`, for which the inhibition stood at 16.3%.

For `COc1ccc(COc2ccc(CC#N)cc2)cc1`, the inhibition was 28.5%.

For the compound `CC(=O)c1cc2c(o1)C(=O)c1ccccc1C2=O`, the inhibition turned out to be 25.7%.

`Nc1ccn([C@@H]2C(F)=C(CO)[C@@H](O)[C@H]2O)c(=O)n1`: the inhibition worked out at 8.8%.

As for `Cn1cnc(-c2cc3nccc(Oc4ccc(NC(=S)NC(=O)Cc5ccccc5)cc4F)c3s2)c1`, the inhibition was 28%.

Regarding `COC(=O)N[C@H](C(=O)N1CCC[C@H]1C(=O)Nc1ccc([C@@H]2CC[C@@H](c3ccc(NC(=O)[C@@H]4CCCN4C(=O)[C@@H](NC(=O)OC)C(C)C)cc3)N2c2ccc(C(C)(C)C)cc2)cc1)C(C)C`, the inhibition came to 18.8%.

On to `O=C(CCCCCCNC(=O)c1cnc(N(c2ccccc2)c2ccccc2)nc1)NO`, for which the inhibition amounted to 101%.

On to `O=S(=O)(N[C@H](CO)C(C(F)(F)F)C(F)(F)F)c1ccc(Cl)s1`, for which the inhibition worked out at 9.08%.

Turning to `CCCN[C@H]1CCc2nc(N)sc2C1`, the inhibition worked out at 14.3%.

The values are drawn from ChEMBL document CHEMBL4808148, “HDAC6 screening dataset using tau-based substrate in an enzymatic assay yields selective inhibitors and activators” (2021).
